The results in this text go back to PubChem BioAssay AID777 (Sanford-Burnham Center for Chemical Genomics, 2007).

Each structure is given as a SMILES string. Out of some 96,000 compounds screened, about 19,000 (20%) were called active.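 Rule for the calls: active = blocking of liver enzyme CYP2C9 beyond about 50% at 5 µM (limit read from the data); inactive = the rest.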 Only a sample is shown.

Chain of Cytochrome P450 2C9 (Homo sapiens) (P11712 whole entry, looked up): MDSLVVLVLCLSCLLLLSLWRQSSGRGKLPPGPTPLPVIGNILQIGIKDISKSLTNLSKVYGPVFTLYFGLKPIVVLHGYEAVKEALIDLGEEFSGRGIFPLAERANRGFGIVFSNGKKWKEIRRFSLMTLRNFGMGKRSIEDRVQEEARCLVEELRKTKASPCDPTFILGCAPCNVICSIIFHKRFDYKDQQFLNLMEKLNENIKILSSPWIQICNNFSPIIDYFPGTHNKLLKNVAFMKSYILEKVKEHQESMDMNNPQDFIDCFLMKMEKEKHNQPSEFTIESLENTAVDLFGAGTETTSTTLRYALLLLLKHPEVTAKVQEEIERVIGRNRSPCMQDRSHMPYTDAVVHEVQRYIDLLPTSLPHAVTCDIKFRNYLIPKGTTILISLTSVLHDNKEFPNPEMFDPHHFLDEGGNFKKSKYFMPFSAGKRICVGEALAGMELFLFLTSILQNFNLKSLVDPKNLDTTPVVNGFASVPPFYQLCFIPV

The assay has as its target Cytochrome P450 2C9 (Homo sapiens) (UniProt P11712). As to the kind of experiment: blockers of cytochrome P450 2C9 activity – biochemical, luminescence, ADME assay, primary screen (AID 777). The conditions noted are these: CYP2C9 Supersomes, luciferin-H conversion, at 5 µM, stronger effect = higher value.
As usually defined, the inhibition is the relative decrease from the control value, in per cent. As to `COc1ccc(OC)c(CNC(=O)C2CCCN(c3nc4ccccc4o3)C2)c1` (stereo unspecified), the inhibition was 44.8% (inactive).
With `NC(=O)c1ccccc1NC(=O)c1ccccc1F`, the inhibition was -7.7% (inactive).
For `Cc1ccc(S(=O)(=O)N/N=C\c2cc3c(cc2[N+](=O)[O-])OCO3)cc1` the value was -13% (inactive); for `Cc1cc(C(=O)O)c(S(C)(=O)=O)s1`, -5.1% (inactive).
Regarding `CCc1cc(C(c2ccccc2OC)N2CCOCC2)c(NC(=O)c2ccccc2)s1` (stereo unspecified), the inhibition was 85.2% (active).
For the molecule `CC(C)CCNC(=O)C(C)N(C(=O)Cn1nnc(-c2ccc(F)cc2)n1)C1CCCC1` (stereo unspecified), the inhibition is 77.2% (active).
Then `OC(COc1cccc2ccccc12)CN1CCN(c2ccccn2)CC1` (stereo unspecified), with 19.3% (inactive).
For `Cc1ccc(Cn2ccc(NC(=O)C3C4CCC(C4)C3C(=O)O)n2)cc1` (stereo unspecified), the inhibition is 13% (inactive).
For `O=c1[nH]c(CSc2ncc(-c3ccc(F)cc3)n2Cc2ccco2)nc2ccccc12` the value was 21.2% (inactive); for `N#CCCN(CCC#N)c1nnc(-c2ccccc2)s1`, 2.8% (inactive).
As to `Cc1ccc(C)c(N2C(=O)CS/C2=N\NC(=O)c2ccccc2Cl)c1`, the inhibition is 77.7% (active).
Then `CCOCCCNS(=O)(=O)Cc1ccccc1`, with -1.6% (inactive).
Then `Cc1cc(/C=C2/SC(=O)N(CC(=O)OC(C)C)C2=O)c(C)n1C`, with 5.9% (inactive).
For `CN(C)CC(O)COc1ccc(C(C)(C)c2ccc(OCC(O)CN(C)C)cc2)cc1` (stereo unspecified), the inhibition is -6.4% (inactive).
For `CC(NC(=O)c1cc(-c2ccccc2)on1)c1ccccc1` (stereo unspecified) the value was -23.7% (inactive); for `COc1ccccc1Cc1nc(-c2ccc(C)cc2)no1`, 7.1% (inactive).
`CCCNC(=O)c1ccccc1NC(=O)CSCc1ccc(OC)cc1`: the inhibition was 15.3% (inactive).
For `Cc1nc(Cl)c2oc3ccccc3c2n1` the value was 9% (inactive).
Then `CC1Cc2ccccc2N1C(=O)CSc1nc2ccccc2o1` (stereo unspecified), with 28.2% (inactive).
For `O=S1(=O)CC(NCc2ccccc2)C(Nc2ccc(Cl)cc2)C1` (stereo unspecified) the value was 27.4% (inactive).
For `CN1C2CCC1/C(=C\c1ccccc1Cl)C(=O)/C2=C\c1ccccc1Cl`, the inhibition was -79.2% (inactive).
As to `CC(C)OC(=O)C(C#N)c1nc2ccccc2nc1N1CCN(Cc2ccccc2)CC1` (stereo unspecified), the inhibition was 62.6% (active).
Then `CCNc1nc(N)nc(-c2cc(Cl)ccc2OC)n1`, with -0.8% (inactive); and `O=C(O)c1ccc(NS(=O)(=O)c2cccc3nsnc23)cc1`, with -5.5% (inactive); and `COc1ccccc1-n1cnc2cc(NS(=O)(=O)c3ccccc3)ccc21`, with 82.5% (active).
Turning to `O=C(c1cc(-c2cccc(O)c2)on1)N1CCc2ccccc2C1`, the inhibition is 55.8% (active).
Then `COc1ccc(Cl)cc1S(=O)(=O)Nc1cccc(C(=O)O)c1`, with 14.1% (inactive); and `Cc1nc(NC(=O)CN(C)S(=O)(=O)c2ccc(Cl)cc2)sc1C`, with 61.3% (active).
With `O=C(Nc1ccccc1)Nc1ccccc1C(=O)NCc1ccco1`, the inhibition was 88.1% (active).
Then `Cn1c(=O)[nH]c(=O)c2c1nc(CN(Cc1ccccc1)Cc1ccccc1)n2CCN1CCOCC1`, with 7.6% (inactive).
Then `CCCC(=O)Nc1ccc(Cl)c(NC(=O)c2ccc(Br)o2)c1`, with 16.1% (inactive); and `O=C(CSc1nnc(Cn2cnc3ccccc32)o1)c1ccccc1`, with 32.1% (inactive).
For `O=C1[C@@H]2C(Cc3ccc(O)cc3)NC3(C(=O)Nc4ccc(F)cc43)[C@@H]2C(=O)N1c1ccc(F)cc1` (stereo partly specified) the value was 50.6% (active).
For `Nc1ccc(Nc2ccccc2)cc1`, the inhibition was 12.1% (inactive).
Then `CCOC(=O)c1sc(NC(=O)CCN2CCOCC2)c(C(=O)OCC)c1C`, with 40.4% (inactive).
Then `COc1ccc(C(=O)n2nc(-c3ccc(C)cc3)nc2N)cc1OC`, with -9.5% (inactive); and `CC(=O)Nc1ccc(NC(=O)CSCc2cnn(-c3ccccc3)c2-n2cccc2)cc1`, with 86.6% (active); and `Oc1ccc(/C=N/NC2=NCCCCC2)c(O)c1`, with -17.7% (inactive).
With `COc1ccc(C2OC(=O)CC2C(=O)NC(C)C)cc1` (stereo unspecified), the inhibition was 3.6% (inactive).
Consider `CN1c2ccccc2-c2nc3ccccc3n2C1c1ccco1` (stereo unspecified), for which the inhibition is 45.9% (inactive).
With `COc1ccc(CN(Cc2ccco2)S(=O)(=O)c2ccc(S(=O)(=O)N3CCCC3)cc2)cc1`, the inhibition was 39.9% (inactive).
As for `Cc1ccn2cc(-c3nonc3C)cc2c1`, the inhibition is 15.3% (inactive).
Then `CCC1(C)Cc2c(sc3nnn(CC(=O)Nc4ccc(Cl)cc4)c(=O)c23)CO1` (stereo unspecified), with 49.3% (inactive).
For `Cc1ccc(N2CCN(/N=C/c3cccs3)CC2)cc1` the value was -7% (inactive); for `CN(C)c1ccc(-n2cccc2/C=C2/SC(=Nc3ccc(F)cc3)NC2=O)cc1`, 5.1% (inactive).
Regarding `O=C(NCCCN1CCCCC1)c1ccc2c(c1)NC(=O)C(N1CCOCC1)S2` (stereo unspecified), the inhibition is -7.1% (inactive).
For `COc1ccc(N2CCN(Cc3ccc(Br)s3)CC2)cc1` the value was 78.3% (active).
Then `Cc1cc(C(=O)COC(=O)c2cccs2)c(C)n1-c1c(C)n(C)n(-c2ccccc2)c1=O`, with 15.4% (inactive).
Consider `O=S(=O)(NCC1OCCc2ccccc21)c1ccccc1` (stereo unspecified), for which the inhibition is 3% (inactive).
As to `CCCN(CCC)CCNC(=O)c1cc2c(C)nc3ccccc3c2o1`, the inhibition was 8.6% (inactive).
`O=C(Nc1ccccc1N1CCCCC1)c1ccc2nccnc2c1`: the inhibition was 28.1% (inactive).
Consider `O=C(O)CCC(=O)N(Cc1ccco1)c1nc(-c2ccccc2)cs1`, for which the inhibition is 5.2% (inactive).
On to `Cc1ccc(C(C(=O)NC2CCCCC2)N(C(=O)c2csnn2)C2CC2)o1` (stereo unspecified), for which the inhibition was 26.6% (inactive).
Take `CCc1nnc(NC(=O)CCC(=O)O)s1`: the inhibition is -9.1% (inactive).
Regarding `O=C(Nc1cccc2c1CCCC2)C1CCN(C(=O)NC2CCCCC2)CC1`, the inhibition is 1.9% (inactive).
Then `O=C(Nc1ccccc1)c1ccc2nsnc2c1`, with 7.6% (inactive).
For `COc1ccc(S(=O)(=O)N2CCN(C(=O)c3cccs3)CC2)cc1OC` the value was -35.4% (inactive); for `CC(=O)Nc1ccc(NS(=O)(=O)c2cc(C)sc2C)cc1`, 56.5% (active).
As to `O=C(O)c1ccccc1NC(=S)NC(NC(=O)c1ccccc1[N+](=O)[O-])C(Cl)(Cl)Cl` (stereo unspecified), the inhibition is 72.3% (active).
Take `O=C(CCC(=O)OCc1cccc(C(=O)Oc2ccccc2)c1)Nc1cccc2ccccc12`: the inhibition is 95.5% (active).
Then `C/C(=N\NC(=O)Cc1ccc(Cl)cc1)c1ccccn1`, with 32.4% (inactive); and `Cc1nc(NC(CC(C)C)C(=O)O)c2nc(C)oc2n1` (stereo unspecified), with 15.1% (inactive).
For `CCOc1cc(/C=C2/N=C(c3ccc(C(C)(C)C)cc3)OC2=O)cc(Cl)c1OS(C)(=O)=O` the value was 30.3% (inactive); for `CCOc1cc(/C=N/n2cnnc2)c(Br)cc1O`, 43.2% (inactive); for `N/C(=N\OC(=O)CCc1ccccc1)c1ccc(Cl)cc1`, 8.3% (inactive).
For `CC(=NCc1ccc2c(c1)OCO2)C1=C(O)c2ccccc2C1=O`, the inhibition is 28.1% (inactive).
